# HIV RNase H inh-1 = inhibitors of HIV-1 reverse transcriptase RNase H. hit rate 1.9% among 65,000. P04585. inhibition, % at 10 µM. RT-RNase H RNA/DNA duplex cleavage, fluorescence; in the data active means inhibition above about 50%
# HIV RNase H inh-2 = confirmation of HIV-1 reverse transcriptase RNase H inhibitors. Recombinant RT RNase H, fluorescent RNA/DNA duplex cleavage. inhibition, % at 10 µM. shares compounds with HIV RNase H inh-1. hit rate 39% among 1,000; in the data active means inhibition above about 48%
# A number is an active result; . = inactive. Many of the other results were omitted from the sample, so hits are more common in it than they were.
SMILES,HIV RNase H inh-1,others
CC1CCN(c2nc3c(c(=O)[nH]c(=O)n3C)n2Cc2ccccc2Cl)CC1,.,
CN1CCN(c2nc3nonc3nc2N2CCN(C)CC2)CC1,.,
CC1CN(Cc2nc3c(c(=O)n(C)c(=O)n3C)n2Cc2ccc(Cl)cc2)CC(C)O1 (centres undefined),.,
NC(=O)C1CCN(C(=O)CSc2nc3c(c(-c4ccccc4)n2)CCCC3)CC1,.,
COc1ccc2nc(NC(=O)C3CCCN3S(=O)(=O)c3ccc(C)cc3)sc2c1 (centres undefined),.,
O=C1c2sc3nc4c(c(=O)n3c2C(=O)N1c1ccccc1)CCC4,.,
N#Cc1sc2nc3c(c(-c4cccnc4)c2c1N)CCC3,.,
COc1ccc(CCn2c(=N)c(C#N)cc3c(=O)n4ccccc4nc32)cc1,55,HIV RNase H inh-2=.
CCOc1ccc(OCc2ccc(C(=O)OCc3ccccn3)o2)cc1,.,
COc1cc2[nH]c(=O)n(CCC(=O)N3CCN(c4cccc(C)c4C)CC3)c(=O)c2cc1OC,61.1,HIV RNase H inh-2=.
CSc1nsc(SC)c1NC(=O)OCC1CCCO1 (centres undefined),.,
CN1CCN(C2=C(Cl)C(=O)N(CCc3ccccc3)C2=O)CC1,.,
Cn1c(=O)cc(SCC(=O)NCCCN2CCN(c3ccccc3F)CC2)c2ccccc21,.,
CCC1(C)Cc2c(C#N)c(N)sc(=S)c2CO1 (centres undefined),.,
O=C(c1cnn(-c2ccccc2)c1-n1cccc1)N1CCN(C2CCCCC2)CC1,.,
O=C(NCC(=O)N(c1cccc(F)c1)C(C(=O)NCC1CCCO1)c1ccccc1)c1ccco1 (centres undefined),.,
Cc1ccc2nc(NC(=O)CN(C)S(=O)(=O)c3cccc4nsnc34)sc2c1,51,HIV RNase H inh-2=.
CC1Oc2ccccc2N(CC(=O)NCCc2ccccc2)C1=O (centres undefined),.,
Cc1nc(NC(=O)CSc2ccccc2N)sc1C,.,
CSc1nsc(SCC(=O)N2CCN(c3ccccc3)CC2)n1,.,
CCOc1ccccc1N1CCN(S(=O)(=O)CC)CC1,53.0,HIV RNase H inh-2=.
CCOC(=O)c1c(C)nn(Cc2cccc(Cl)c2)c1N,.,
N#Cc1c(-c2ccco2)c2c([nH]c1=S)CCCC2,82,HIV RNase H inh-2=.
COc1ccc(N(CC(=O)N2CCCC(C)C2)S(=O)(=O)c2c(C)nn(C)c2C)cc1 (centres undefined),.,
O=C(NCc1ccco1)c1c2c(nc3ccccc13)CCC2,64.8,HIV RNase H inh-2=.
SMILES,HIV RNase H inh-1,others
Cc1cc(C)n(-c2nc3c(c(=O)[nH]c(=O)n3C)n2C(C)C)n1,.,
CN1C(=O)C2(C(C#N)=C(N)Oc3c2oc(CO)cc3=O)c2ccccc21 (centres undefined),.,
COC1(OC)N=C(N)C2(C#N)C(c3cccc(Oc4ccccc4)c3)C12C#N (centres undefined),.,
COc1ccc(Cn2nnnc2C(c2ccccc2Cl)N2CCN(C)CC2)cc1 (centres undefined),.,
CN1CCN(/C=N/c2c(C#N)cnn2Cc2ccccc2)CC1,.,
COc1cccc(CN(C)CC(=O)NC(=O)NCc2ccco2)c1,.,
N#CC(C(=O)NC1CCCCC1)c1nc2ccccc2nc1N1CCCCC1 (centres undefined),.,
COC(=O)CN1C(=O)C(O)(CC(=O)c2ccc(C)cc2)c2ccccc21 (centres undefined),53.7,HIV RNase H inh-2=.
CC(C)c1ccc2oc(-c3ccc(NC(=O)c4ncn[nH]4)cc3)nc2c1,74.0,HIV RNase H inh-2=58.2
COc1cccc(-c2nnc3sc(C4CCCCC4)nn23)c1,.,
CCc1c(C)nc(/N=C(/NC(=O)c2ccccc2)Nc2ccccc2OC)[nH]c1=O,.,
CCOC(=O)c1ccc2c(c1)NC(=O)C(N1CCN(c3ccc(OC)cc3)CC1)S2 (centres undefined),85.3,HIV RNase H inh-2=.
CC(=O)CCc1c[nH]c2c(C(=O)O)cccc12,.,
O=C(CSc1ccc2nnc(-c3cccc(F)c3)n2n1)NCC1CCCO1 (centres undefined),73.3,HIV RNase H inh-2=.
CCOc1ccc2nc(NCCCNS(=O)(=O)c3ccccc3)c(C#N)cc2c1,.,
Cc1ccccc1C(=O)Nc1cccc(NC(=O)Cn2cnc3c(=O)n(C)c(=O)n(C)c32)c1,.,
CCOc1nc(-c2ccccc2)ccc1-c1noc(-c2ccc(OC)c(OC)c2)n1,.,
COc1ccc(CCN2C(=O)C3C4C=CC(C4)C3C2=O)cc1OC (centres undefined),.,
N#Cc1c(-c2cccnc2)c2c([nH]c1=S)CCCC2,90,HIV RNase H inh-2=69
Cc1cc(C)nc(SCc2nnc(SCC(=O)Nc3cc(C(F)(F)F)ccc3Cl)o2)n1,.,
O=C(Nc1ccc(OC(F)(F)F)cc1)C1CCCN(S(=O)(=O)c2cccnc2)C1 (centres undefined),.,
CCOC(=O)CSc1nc2c(c(=O)[nH]c(=O)n2C)n1CCc1ccccc1,.,
CCOc1nc(Nc2ccc(-c3nc4ccccc4o3)cc2)nc(N2CCOCC2)n1,.,
COC(=O)CN1C(=O)C(O)(CC(=O)c2ccccc2)c2ccccc21 (centres undefined),.,
